This passage reports sensor-assay potency score (higher = more potent) results from the OligoGym collection.
Note: reference of the scale not given here.

The first assay addresses REPS2. The experiment in a line: pooled miR-30 sensor sort-seq; sequence = guide strand. The following applies: shRNA.
For TTTGACACAGTCAAACATCTAT, the sensor-assay potency score (higher = more potent) was -0.0627.
Still for that read-out and setting: in the case of TTCTTTGACATCATAAAGCGAG it was -0.889.
On the same count and under the same terms, in the case of TCGTTCTTGATGAACCTCCTTG it was -0.785.
On the same count and under the same terms, in the case of TAAATATGGAATCTGAACCTTA it was -0.238; in that of TAGTACTTTTCAAAGCTTGTTT, -0.389; in that of TTATCCTCATCGTCCATTCTTT, -0.725.
Consider TTCTGTGATCTGGTGCAGCGTC, for which the sensor-assay potency score (higher = more potent) is -0.566.

The next assay concerns the target RERG. The description is as above. As to conditions: shRNA.
The sequence TTTGTTTCCAACCAAGATGAGA displayed a sensor-assay potency score (higher = more potent) of -1.39.
Same read-out and setting: in the case of TCTTCTGTGCTAACCTGCCTGG it was -0.541; in that of TAGAGTTCCTTCTATTTCCTGT, 0.463; in that of TTAATTTGCTTGTCTTTTGGAC, -0.0136.
The same measure, in the same setting: in the case of TTTGATCTCATCTAGGATGTTC it was 0.194; in that of AACAACTTCATCATCGATGGTT, -0.0718.
Same read-out and setting: in the case of TTGCCCTGCACCATCCTCCGGC it was -0.458; in that of TTGACATGCGTGGTGGAGCTGC, -0.453.
In turn, TAATTCTACATCTTCTACTAGC gave a sensor-assay potency score (higher = more potent) of -0.25.
In turn, TAATTTTTCTTACTGTACCTGG had a sensor-assay potency score (higher = more potent) of 0.0466.
On the same count and under the same terms, then TTCTACATCTTCTACTAGCATT, with -1.27; and TTAGACACATTTATTCAGCTGT, with 0.3.

Another assay has as its target REST. Described as above. As to conditions: shRNA.
For the sequence TATTTGAACTGTAAATATCTGG, the sensor-assay potency score (higher = more potent) is -0.000404.
On the same count and under the same terms, in the case of TACACTTGTAGACTCGCTCATT it was -0.726; in that of TTTCACTTTTGAGACATCCATT, -1.15; in that of TTGAACTGTAAATATCTGGAGC, -0.111.
On the same count and under the same terms, then TAGATTTGAAGTGATACTGTAG, with 0.294.
As to TTCAATAAGGACTTGCTCCTTC, the sensor-assay potency score (higher = more potent) was found to be 0.499.
On the same count and under the same terms, then TATCTTAACAGGTTCCTTCTGG, with 0.123; and TATCTGAACAGGCTCCTTCTGG, with -0.749.
The same measure, in the same setting: then TTTGCTGTAATCTTTTCCCTTT, with -0.0854; and TTCATCTTCATCAATTTCCTGA, with 0.487; and TTTCTTAGCACTGTGAACTCTG, with 0.443.
Same read-out and setting: in the case of TTGGTCTTCGAGCTCTTGCCTT it was -0.836.

The target of a further assay is RET. Described as above. As to conditions: shRNA.
TAAACATCTCGGGACAAGCCGA returned a sensor-assay potency score (higher = more potent) of -0.999.
On the same count and under the same terms, then TTGGGTCTCCACAACATCGCAG, with -0.15; and TTGGATATCTTGGAAACCCAGT, with -0.723; and TTCCGGTTGAGAACCAGCCTAT, with -0.898.
Sequence TAGAGTTTGTTTTCAATCCATG returned a sensor-assay potency score (higher = more potent) of -0.723.
TTTAACTGGAATCCGACCCTGG showed a sensor-assay potency score (higher = more potent) of 0.235.
On to TTGAACTCCACCACGGCGCTGG, for which the sensor-assay potency score (higher = more potent) was 0.715.
Still for that read-out and setting: in the case of TACAATTTGATGACATGTGGGT it was 0.209; in that of TTAAGCATATCTGAAAACCAAA, -1.63.
